{"source": "PubChem BioAssay (Tox21)", "note": "Records with an inconclusive call do not appear. The source made the active and inactive calls. Calls come from the whole dose curve; as a rule, active = well fitted cell-killing curve with a large enough effect in the repeat runs; inconclusive = weak or mixed curves; inactive = flat fitted curve, though single readings scatter. % is set by controls: 0 for no effect and ±100 for the full control effect; potency is the fitted concentration of half-maximal effect."}
{"experiment": "qHTS assay to identify small molecule antagonists of the estrogen receptor beta (ER-beta) signaling pathway - cell viability counter screen (AID 1259382); note: nearly all actives have a fitted effect of over 55% in size", "conditions": "ER-beta-UAS-bla HEK293T viability, CellTiter-Glo luminescence, 16 h; series mostly up to 92.4 µM; activity change, negative = cytotoxicity: at the top concentration", "from_the_text": "U.S. Tox21 Program National Center for Advancing Translational Sciences [NCATS] NIH Chemical Genomics Center [NCGC] U.S. Environmental Protection Agency [EPA] National Institutes of Environmental Health Sciences [NIEHS] National Toxicology Program [NTP] U.S. Food and Drug Administration [FDA] Tox21 Assay Overview: Estrogen receptor (ER), a nuclear hormone receptor, plays an important role in development, metabolic homeostasis and reproduction. Two subtypes of ER, ER-alpha and ER-beta, have similar expression patterns with some uniqueness in both types. Endocrine disrupting chemicals (EDCs) and their interactions with steroid hormone receptors like ER causes disruption of normal endocrine function. To identify the compounds that inhibit ER signaling, an ER-beta-UAS-bla GripTite cell line (Life Technologies, Madison, WI, USA) containing a beta-lactamase reporter gene under the control of an UAS response element was used to screen Tox21 10K compound library. The cytotoxicity of the Tox21 compound library against the ER-beta-bla cell line was tested in parallel by measuring the cell viability using CellTiter-Glo assay in the same wells.\nTox21 Assay Protocol Summary: ER-beta-UAS-bla HEK293T cells were dispensed at 2,000 cells/4 uL of assay medium containing 2% charcoal stripped FBS per well into black wall/clear-bottom 1536-well plates using a Multidrop Combi (ThermoFisher Scientific, Waltham, MA) dispenser. After the assay plates were incubated at a 37C and 5% CO2 for 6 hr, 23 nL of compounds dissolved in DMSO, positive controls or DMSO only was transferred to the assay plate by a Pintool station (Kalypsys, San Diego, CA), followed by addition of 1 uL (1nM as final concentration) of 17-beta-estradiol (E2) in assay medium using a Flying Reagent Dispenser (FRD, Aurora Discovery, San Diego, CA). The plates were incubated at 37C and 5% CO2 for 16 hr. Then 1 uL of LiveBLAzer B/G FRET substrate was added using a Flying Reagent Dispenser, the plates were incubated at room temperature for 2 hours, and fluorescence intensity was measured by an Envision plate reader (PerkinElmer, Shelton, CT). For cell viability readout that measures cytotoxicity, 4 uL/well of CellTiter-Glo reagent was added into the assay plates using a FRD. After 30 min incubation at room temperature, the luminescence intensity in the plates was measured using a ViewLux (PerkinElmer) plate reader."}
{"smiles": "C=C(C)C(=O)OCCO", "activity change, negative = cytotoxicity": "2.67% (inactive)"}
{"smiles": "COCC(C)OC(C)=O", "note": "(stereo not given)", "activity change, negative = cytotoxicity": "15.2% (inactive)"}
{"smiles": "OC(C#CCN1CCCC1)(c1ccccc1)c1ccccc1", "activity change, negative = cytotoxicity": "-11.3% [at 42.5 µM] (inactive)"}
{"smiles": "CCN(CC)c1ccc(C(=C2C=CC(=[N+](CC)CC)C=C2)c2cc(S(=O)(=O)O)ccc2S(=O)(=O)[O-])cc1", "activity change, negative = cytotoxicity": "-16.4% [at 42.5 µM] (inactive)"}
{"smiles": "NCCCN1CCOCC1", "activity change, negative = cytotoxicity": "-3.52% (inactive)"}
{"smiles": "CCCCCCCC/C=C\\CCCCCCCC(=O)OCC", "activity change, negative = cytotoxicity": "-6.66% (inactive)"}
{"smiles": "CCCCCCCCCCCCN1CCCCCC1=O", "activity change, negative = cytotoxicity": "0.848% (inactive)"}
{"smiles": "CN(C)CCN(Cc1ccccc1)c1ccccn1", "activity change, negative = cytotoxicity": "-21.9% [at 42.5 µM] (inactive)"}
{"smiles": "c1ccc(C(O[C@H]2CCCN(CCc3ccc4c(c3)OCO4)C2)c2ccccc2)cc1", "activity change, negative = cytotoxicity": "-13.6% [at 42.5 µM] (inactive)"}
{"smiles": "Cc1cccc(C)c1OCC(=O)N[C@@H](Cc1ccccc1)[C@@H](O)C[C@H](Cc1ccccc1)NC(=O)[C@H](C(C)C)N1CCCNC1=O", "Potency": "23.7 µM (active)"}
{"smiles": "CCOCC(O)COc1ccc(NC(=O)CC[S+](C)C)cc1", "note": "(stereo not given)", "activity change, negative = cytotoxicity": "7.02% [at 42.5 µM] (inactive)"}
{"smiles": "N=c1ccn2c(n1)O[C@H]1[C@H](O)[C@@H](CO)O[C@H]12", "activity change, negative = cytotoxicity": "-1.41% (inactive)"}
{"smiles": "CCN(CC)CCOC(=O)C(c1ccccc1)C1CCCCC1", "note": "(stereo not given)", "activity change, negative = cytotoxicity": "-14.7% [at 42.5 µM] (inactive)"}
{"smiles": "COc1cc(Cl)c(OC)cc1N", "activity change, negative = cytotoxicity": "-11.4% (inactive)"}
{"smiles": "CCn1cc(C(=O)O)c(=O)c2cnc(N3CCNCC3)nc21", "activity change, negative = cytotoxicity": "11.1% [at 42.5 µM] (inactive)"}
{"smiles": "CCOC(=O)C(F)(F)F", "activity change, negative = cytotoxicity": "4.05% (inactive)"}
{"smiles": "O=[N+]([O-])c1ccc2[nH]ncc2c1", "activity change, negative = cytotoxicity": "-14.4% (inactive)"}
{"smiles": "CN(C)CCN(Cc1ccsc1)c1ccccn1", "activity change, negative = cytotoxicity": "-1.06% [at 42.5 µM] (inactive)"}
{"smiles": "CCC(CC)Nc1ccc(C)c(C)c1", "activity change, negative = cytotoxicity": "16.2% (inactive)"}
{"smiles": "COc1ccc(C)cc1[N+](=O)[O-]", "activity change, negative = cytotoxicity": "4.62% (inactive)"}
{"smiles": "CC(C)(CO)[N+](=O)[O-]", "activity change, negative = cytotoxicity": "15.6% (inactive)"}
{"smiles": "CC(C)C[C@H]1C(=O)N2CCC[C@H]2[C@]2(O)O[C@](NC(=O)[C@@H]3C=C4c5cccc6[nH]c(Br)c(c56)C[C@H]4N(C)C3)(C(C)C)C(=O)N12", "activity change, negative = cytotoxicity": "-0.156% [at 42.5 µM] (inactive)"}
{"smiles": "COc1cc(Cl)ccc1Oc1ccc(Cl)cc1Cl", "activity change, negative = cytotoxicity": "1.62% (inactive)"}
{"smiles": "CN1Cc2cc(C(=O)N3CCC(C4CCNCC4)CC3)ccc2NC(CC(=O)O)C1=O", "note": "(stereo not given)", "activity change, negative = cytotoxicity": "7.82% [at 42.5 µM] (inactive)"}
{"smiles": "C1CCCNCCC1", "activity change, negative = cytotoxicity": "8.63% (inactive)"}
{"smiles": "CCCCc1ncc(/C=C(\\Cc2cccs2)C(=O)O)n1Cc1ccc(C(=O)O)cc1", "activity change, negative = cytotoxicity": "-0.0007% [at 42.5 µM] (inactive)"}
{"smiles": "CC1CCC(=O)C1=O", "note": "(stereo not given)", "activity change, negative = cytotoxicity": "-1.97% (inactive)"}
{"smiles": "O=C(O)c1ccco1", "activity change, negative = cytotoxicity": "-2.82% (inactive)"}
{"smiles": "COc1cc(C(=O)OCCCN2CCCN(CCCOC(=O)c3cc(OC)c(OC)c(OC)c3)CC2)cc(OC)c1OC", "activity change, negative = cytotoxicity": "-14.6% [at 42.5 µM] (inactive)"}
{"smiles": "COC(C)OC", "activity change, negative = cytotoxicity": "3.68% (inactive)"}
{"smiles": "Nc1ccc(S(=O)(=O)Nc2ccccc2)cc1", "activity change, negative = cytotoxicity": "-3.95% [at 42.5 µM] (inactive)"}
{"smiles": "O=C(Nc1ccccc1)c1ccccc1O", "activity change, negative = cytotoxicity": "-4.36% (inactive)"}
{"smiles": "O=C(O)C1(C(=O)O)CCC1.[NH2-].[NH2-].[Pt+2]", "activity change, negative = cytotoxicity": "-0.365% [at 42.5 µM] (inactive)"}
{"smiles": "O=C1C(O)=C(O)C(=O)C(O)=C1O", "activity change, negative = cytotoxicity": "0.537% [at 42.5 µM] (inactive)"}
{"smiles": "C=CCOC(=O)CCC1CCCCC1", "activity change, negative = cytotoxicity": "-1.33% (inactive)"}
{"smiles": "NC(=O)C(c1ccccc1)(c1ccccc1)[C@@H]1CCN(CCc2ccc3c(c2)CCO3)C1", "activity change, negative = cytotoxicity": "-12.1% [at 42.5 µM] (inactive)"}
{"smiles": "Nc1cccc([N+](=O)[O-])c1", "activity change, negative = cytotoxicity": "-3.39% (inactive)"}
{"smiles": "c1ccc(CNCCNCc2ccccc2)cc1", "activity change, negative = cytotoxicity": "-12.5% [at 42.5 µM] (inactive)"}
{"smiles": "c1ccc(-c2ccccn2)nc1", "activity change, negative = cytotoxicity": "-1.97% (inactive)"}
{"smiles": "O=C1[C@H]2CCCC[C@H]2C(=O)N1CCCCN1CCN(c2nsc3ccccc23)CC1", "activity change, negative = cytotoxicity": "-20.3% [at 42.5 µM] (inactive)"}
